Results published in ChEMBL document CHEMBL1157539, “Thousands of chemical starting points for antimalarial lead identification” (Nature, 2010).

What was measured:
Assay type in all cases: functional
[1] = tested on: Plasmodium falciparum; test: GSK_TCMDC: Inhibition of Plasmodium falciparum 3D7 in whole red blood cells, using parasite LDH activity as an index of growth. Test compounds present at 2uM
[2] = tested on: Plasmodium falciparum; test: GSK_TCMDC: Inhibition of Plasmodium falciparum Dd2 in whole red blood cells, using parasite LDH activity as an index of growth. Test compounds present at 2uM
[3] = tested on: HepG2; test: GSK_TCMDC: Percent inhibition of human HepG2 cell line. Test compounds present at 10uM.

| SMILES | Inhibition [1] | Inhibition [2] | Inhibition [3] |
| --- | --- | --- | --- |
| CN/C(=C\[N+](=O)[O-])NCCSCc1cc(C)c(CN(C)C)s1 | 98% | 96% | 48% |
| CNCCNCc1cccc(-c2cccc(-c3nc4cc(C(F)(F)F)ccc4[nH]3)c2)c1.O=C(O)C(F)(F)F | 100% | 97% | 22% |
| Cl.N#Cc1ccc2c(c1)CCN(CCC1CCC(NC(=O)c3ccc(-c4ccccn4)s3)CC1)CC2 (stereo not given) | 92% | 9% | 16% |
| Cc1ccc(F)c(C(=O)Nc2cccc(-c3nn4ccccc4c3-c3ccnc(Nc4cccc(F)c4)n3)c2)c1F | 98% | 60% | 35% |
| CCN(CC)CCCNc1c2ccccc2nc2ccccc12.Cl | 100% | 0% | 17% |
| CCN(CC)CC(O)c1cc(-c2ccc(C)cc2)nc2c(C)cc(C)cc12.Cl (stereo not given) | 100% | 99% | 3% |
| COc1ccc(S(=O)(=O)Nc2ccc(C(=O)NCc3ccc(C(F)(F)F)cc3)cc2)cc1N1CCN(CC2CC2)CC1.O=C(O)C(F)(F)F | 95% | 1% | 34% |
| Cc1cc(-c2cccc(CNCc3ccccc3)c2)ccc1S(=O)(=O)NCCN1CCCC1.O=C(O)C(F)(F)F | 98% | 58% | 40% |
| Nc1nonc1-c1nc2c(-c3cccc(Cl)c3)nccc2n1CCCNC(=O)Cc1ccc(Cl)cc1 | 94% | 92% | 0% |
| COc1ccccc1-c1csc(C(=O)NCC2CCN(Cc3ccc(C(C)(C)C)cc3)C2)c1.O=C(O)C(F)(F)F (stereo not given) | 93% | 11% | 29% |
| COc1cc2nc(C)nc(Nc3cccc(Br)c3)c2cc1OC.Cl | 100% | 82% | 0% |
| CCN(CCNS(C)(=O)=O)c1ccc(N)c(C)c1.O.O=S(=O)(O)O | 91% | 11% | 0% |
| COCCn1c(C)cc(C(=O)CN2C(=O)NC(C)(c3ccc(C(C)(C)C)cc3)C2=O)c1C (stereo not given) | 97% | 96% | 7% |
| O=C(Nc1c(F)cccc1F)c1cccc(-c2nn3ccccc3c2-c2ccnc(Nc3cccc(-c4cnco4)c3)n2)c1 | 95% | 94% | 96% |
| CN1CCN(CCCN(Cc2ccc(-c3cccc(CNC4CCCC4)c3)cc2)C(=O)Nc2ccccc2)CC1.O=C(O)C(F)(F)F | 92% | 76% | 28% |
| CC(C)(C)c1ccc2[nH]c(-c3ccc(/C=C/C(=O)NCc4cccc(C(F)(F)F)c4)cc3)nc2c1 | 93% | 11% | 31% |
| CC(C)c1ccc(CN2CCC(NC(=O)c3ccc(-c4cccc(F)c4)s3)CC2)cc1.O=C(O)C(F)(F)F | 83% | 12% | 47% |
| COc1cc(Cc2cnc(N)nc2N)cc(OCCCN2C(=O)c3ccccc3C2=O)c1OC | 96% | 0% | 0% |
| O=C(Nc1ccccc1)N(Cc1cccc(-c2ccc(CNC3CCCC3)cc2)c1)C1CCN(Cc2ccccc2)CC1.O=C(O)C(F)(F)F | 100% | 96% | 100% |
| CCOc1ccc2c(=NN=Cc3cccc(F)c3)cc(C)[nH]c2c1 | 100% | 100% | 0% |
| CCCNCc1ccc(-c2ccc(CN(CCOC)C(=O)c3ccccc3)cc2)nc1.O=C(O)C(F)(F)F | 94% | 25% | 16% |
| CN(c1ccc2c(c1)nc(NCc1ccc(F)cc1)n2C)c1ccnc(Nc2ccc(CS(C)(=O)=O)cc2)n1.Cl | 97% | 79% | 48% |
| O=C(CCc1nc2c(cnn2-c2ccccc2)c(=O)[nH]1)NC1CCSc2ccccc21 (stereo not given) | 95% | 52% | 10% |
| Cl.N=C(NCCc1ccccc1Cl)c1ccc2ccccc2c1 | 88% | 11% | 25% |
| Cc1[nH]c2ccc(C#N)cc2c(=O)c1Br | 91% | 61% | 2% |
